According to PubChem BioAssay AID743361 (Molecular Libraries Program, Specialized Chemistry Center, …, 2014):
A number with no mark means an inactive call. The source made the active and inactive calls. The rule behind the calls is not given here.

Test: cell-free Rh123 fluorescence quenching read-out – biochemical, dry powder samples, uHTS hits, counter-screen for mtPTP inhibitor project, dose response (AID 743361)
Settings: Rhodamine 123 fluorescence quenching counterscreen

Compound	IC50
O=C(Nc1cccc(Cl)c1)c1cc(-c2ccccc2)on1	> 100 µM
CC1(C)CCN(CCCC(=O)c2ccc(Br)cc2)CC1	> 100 µM
COc1ccc(Cl)cc1C(=O)Nc1ccc(CN2CCNCC2)cc1	> 100 µM
CCCc1cc(C(=O)Nc2ccc(Br)cc2)no1	> 100 µM
COc1ccc(Cl)c(C(=O)Nc2ccc(CN3CCCCC3)cc2)c1	> 100 µM
O=C(Nc1ccc(CN2CCCCC2)cc1)c1cccc(OCc2ccccc2)c1	55.4 µM (active)
COc1ccc(Cl)cc1C(=O)Nc1ccc(N2CCN(C)CC2)cc1	> 100 µM
Cc1cc(NC(=O)c2cc(-c3ccc(F)cc3)on2)no1	> 100 µM
COc1ccc(C(=O)CCN2CCCC(C)C2)cc1 (stereo unspecified)	> 100 µM
CCCc1cc(C(=O)Nc2c(F)cc(F)cc2Br)no1	> 100 µM
COc1ccc(Cl)cc1C(=O)Nc1ccc(CN2CCCCC2)cc1	> 100 µM
COc1ccc(Cl)cc1C(=O)Nc1ccc(CCN2CCNCC2)cc1	> 100 µM
O=C(Nc1ccccc1OCc1ccccc1)c1cc(-c2cccc(O)c2)on1	> 100 µM
COc1ccc(Cl)cc1S(=O)(=O)Nc1ccc(CCN2CCN(C)CC2)cc1	> 100 µM
O=S(=O)(Nc1ccc(CN2CCCCC2)cc1)c1cccc(Cl)c1	> 100 µM
O=C(Nc1ccc(CN2CCCCC2)cc1)c1cc(Cl)ccc1O	> 100 µM
